Results reported in paper PMC5540273 (PLoS ONE, 2017).
Read-outs that look alike come from different tables or passages of the source.

Key:
BMX = conditions: concentration: 1 μM,replicates: in singlicate; n = 1
BRAF = conditions: concentration: 1 μM,replicates: in singlicate; n = 1
BRK = tested on: T1, BRK; conditions: concentration: 1 μM,replicates: in singlicate; n = 1
T1 construct: gene PTK6

BRSK1 = conditions: concentration: 1 μM,replicates: in singlicate; n = 1
BRSK2 = conditions: concentration: 1 μM,replicates: in singlicate; n = 1
BTK = conditions: n = 1
BUB1 = conditions: concentration: 1 μM,replicates: in singlicate; n = 1
CAMK1B = conditions: concentration: 1 μM,replicates: in singlicate; n = 1
CAMK1D = conditions: concentration: 1 μM,replicates: in singlicate; n = 1
CAMK1G = conditions: concentration: 1 μM,replicates: in singlicate; n = 1
[1] = concentration: 1 μM,replicates: in singlicate
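Note: KINOMEscan kinase panel screen.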

Structure (SMILES) | %Inh (BMX) | %Inh (BRAF) | %Inh (BRK) | %Inh (BRSK1) | %Inh (BRSK2) | %Inh (BTK; [1]) | %Inh (BUB1) | %Inh (CAMK1B) | %Inh (CAMK1D) | %Inh (CAMK1G) | %Inh (BTK; 1 µM)
NC(=O)Nc1sc(-c2ccc(F)cc2)cc1C(N)=O [GW789449] | 0% | 8% | 0% | 2% | 0% | 62% | 20% | 34% | 43% | 0% | –
O=C(Nc1cccc(Oc2ccc3nccn3n2)c1)Nc1cccc(C(F)(F)F)c1 | 0% | 88% | 0% | 5% | 13% | 0% | 7% | 0% | 12% | 0% | –
COC(=O)c1cccc(NC(=O)NC2CCN(c3ccnc(Nc4cc(OC)c(OC)c(OC)c4)n3)C2)c1 (stereo not shown) [GSK1379767] | 30% | 0% | 8% | 0% | 0% | 37% | 48% | 38% | 14% | 0% | –
Cl.c1ccc(Oc2ccc(Nc3ccnc4cc(-c5ccc(CN6CCNCC6)o5)ccc34)cc2)nc1 [GW567142] | 4% | 0% | 92.7% | 0% | 0% | 76% | 38% | 0% | 20% | 0% | –
C[C@@H]1CNc2c(sc3ccc4nc(-c5ccncc5)ccc4c23)C(=O)N1 | 0% | 0% | 0% | 64% | 59% | 0% | 77% | 0% | 25% | 0% | –
COc1cc2c(Nc3ccc(NC(=O)c4ccccc4)cc3)ncnc2cc1OCCCN1CCOCC1 [GSK301329] | 7% | 0% | 77% | 20% | 0% | 0% | 10% | 9% | 35% | 9% | –
O=C(Nc1ccc(Oc2ccc3nc(NC(=O)C4CC4)cn3n2)c(F)c1)c1cccn(-c2ccccc2)c1=O | 46% | 41% | 72% | 3% | 5% | 0% | 0% | 0% | 14% | 0% | –
CCCC(=O)Nc1n[nH]c2ncccc12 [SB-601436] | 28% | 7% | 0% | 0% | 0% | 0% | 0% | 0% | 3% | 0% | –
CSc1nccc(-c2c(-c3ccc(F)cc3)ncn2CCCN2CCOCC2)n1.Cl [SB-217146] | 0% | 4% | 0% | 0% | 0% | 0% | 14% | 0% | 12% | 0% | –
NC(=O)c1ccc(-c2cc3ncnc(SCC(=O)O)c3s2)cc1 | 15% | 0% | 0% | 0% | 0% | 8% | 18% | 0% | 5% | 0% | –
CCOC(=O)N1CCC(n2cnc(-c3ccc(F)cc3)c2-c2ccnc(N)n2)CC1 [SB-219952] | 13% | 14% | 0% | 0% | 19% | 32% | 0% | 48% | 3% | 0% | –
COc1ccc(Nc2nccc(N3CCC(NC(=O)c4cccc(C#N)c4)C3)n2)cc1 (stereo not shown) [GSK1379730] | 0% | 0% | 8% | 0% | 0% | 28% | 53% | 13% | 0% | 0% | –
CN1CCN(CCCNc2nccc(-c3c(-c4ccc(F)cc4)nn4cc(C(N)=O)ccc34)n2)CC1 [GW622475] | 20% | 49% | 6% | 9% | 29% | 0% | 25% | 0% | 21% | 21% | –
COc1cc(Nc2nccc(N3CCC(NC(=O)c4cccc(C#N)c4)C3)n2)cc(OC)c1OC (stereo not shown) [GSK1379751] | 0% | 0% | 0% | 0% | 100% | 0% | 61% | 22% | 0% | 0% | –
FC(F)(F)c1cc(Br)cc(Nc2nccc(-c3cnn4ncccc34)n2)c1 [GW810578] | 10% | 0% | 0% | 0% | 0% | 0% | 16% | 29% | 5% | 18% | –
COc1cccc(C2=C(Nc3cccc(Cl)c3)C(=O)NC2=O)c1 [SB-341556] | 24% | 0% | 19% | 11% | 2% | 0% | 23% | 29% | 36% | 0% | –
CC(=O)c1c(-c2ccncc2)[nH]c(-c2ccncc2)c1C [GW493036] | 0% | 19% | 3% | 0% | 0% | 7% | 84% | 0% | 20% | 0% | –

Structure (SMILES) | %Inh (BMX) | %Inh (BRAF) | %Inh (BRK) | %Inh (BRSK1) | %Inh (BRSK2) | %Inh (BTK; [1]) | %Inh (BUB1) | %Inh (CAMK1B) | %Inh (CAMK1D) | %Inh (CAMK1G) | %Inh (BTK; 1 µM)
CCN1CCN(CCCC(=O)Nc2n[nH]c3nc(-c4ccc(O)cc4)c(Br)cc23)CC1 [SB-731579] | 0% | 81% | 0% | 50% | 54% | 0% | 5% | 65% | 17% | 0% | –
C[C@@H](Oc1cc(-n2cnc3cc(-c4cnn(C)c4)ccc32)sc1C(N)=O)c1ccccc1Cl [GSK580432] | 22% | 0% | 0% | 82% | 93.3% | 0% | 27% | 22% | 31% | 26% | –
CS(=O)(=O)c1cccc(CNc2nc(Nc3ccc4c(c3)[C@@H]3C[C@@H]4CNC3=O)ncc2C(F)(F)F)c1 | 4% | 0% | 0% | 0% | 0% | 0% | 0% | 19% | 0% | 0% | –
O=C(NOCC1CC1)c1cc(Br)c(F)c(F)c1Nc1ccc(I)cc1Cl | 0% | 0% | 0% | 0% | 0% | 0% | 0% | 0% | 0% | 0% | –
Cl.Nc1n[nH]c2cc(-c3ccccn3)ccc12 [GSK2189892] | 12% | 0% | 32% | 0% | 0% | 0% | 0% | 0% | 25% | 0% | –
CCn1c(-c2nonc2N)nc2cncc(CNC3CCNCC3)c21.Cl [SB-747651] | 0% | 10% | 0% | 4% | 0% | 14% | 48% | 30% | 22% | 0% | –
Cc1n[nH]c2cc(Nc3ccnc(Nc4cccc(CN5CCOCC5)c4)n3)ccc12 [GW682569] | 11% | 0% | 47% | 0% | 0% | 60% | 36% | 37% | 26% | 1% | –
COc1cc2nccc(Nc3ccc(Oc4ccccc4)cc3)c2cc1OC.Cl [GI261656] | 36% | 0% | 96.1% | 0% | 0% | 93.3% | 31% | 23% | 2% | 0% | –
C[C@@H]1CCN(C(=O)N2CCCC2)C[C@@H]1N(C)c1ncnc2[nH]ccc12 | 1% | 11% | 0% | 0% | 5% | 1% | 25% | 18% | 8% | 5% | –
Cc1ccc(C(=O)Nc2ccc(Oc3ccc4nc(NC(=O)C5CC5)cn4c3)c(F)c2)c(=O)n1-c1ccccc1 | 73% | 57% | 88% | 0% | 0% | 0% | 0% | 0% | 0% | 0% | –
Cn1cc(-c2cccc3c(N)c(C(N)=O)nnc23)cn1 | 15% | 30% | 8% | 11% | 18% | – | 32% | 0% | 29% | 7% | 86%
Cn1ccc2ncnc(Oc3ccc(NC(=O)Nc4cncc(C(F)(F)F)c4)c(Cl)c3)c21 | 0% | 52% | 0% | 0% | 0% | 0% | 0% | 0% | 0% | 0% | –
C[C@@H](Oc1cc(-n2cnc3ccc(-c4ccncc4)cc32)sc1C(N)=O)c1ccccc1Cl [GSK483724] | 27% | 8% | 25% | 24% | 20% | 0% | 41% | 8% | 21% | 21% | –
COc1cc2ncn(-c3cc(OCC4CCCCC4)c(C(N)=O)s3)c2cc1OC [GSK204559] | 10% | 0% | 8% | 30% | 45% | 0% | 17% | 6% | 16% | 11% | –
CS(=O)(=O)Nc1ccc(-c2ccnc3[nH]ccc23)cc1 [GSK993273] | 0% | 0% | 0% | 8% | 0% | 0% | 35% | 27% | 38% | 30% | –
OCCn1cc(-c2cnc3nnn(Cc4ccc5ncccc5c4)c3n2)cn1 | 0% | 1% | 0% | 22% | 0% | 0% | 0% | 0% | 4% | 0% | –
CC(C(=O)NC1CCN(c2ccnc(Nc3ccc(F)cc3)n2)C1)c1ccc(Cl)cc1 (stereo not shown) [GSK1379713] | 0% | 0% | 0% | 5% | 0% | 0% | 18% | 37% | 8% | 13% | –
